# In PubChem BioAssay (EPA / NIEHS):
# Inconclusive results are not listed. Active and inactive are the calls of the source. Rule for the calls, unless noted: active = hit-call score of the fitted dose curve at least 0.9, where 1 is the maximum; inactive = score below 0.9.
# Columns and labels:
# [1] = ATG_TCF_b_cat_CIS: Attagene CIS-FACTORIAL HepG2 Assay for human T-Cell-Factor with beta-catenin (TCF/b-cat) (AID 2282965); conditions: HepG2 TCF/beta-catenin cis-reporter transcription, actives raise or lower the signal
# How it was run: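 In this cis-format system, transfected HepG2 cells report endogenous transcription factor activity. Readout after 24 h exposure is reporter transcript abundance from RT-PCR and capillary electrophoresis, analysed for gain or loss of signal versus DMSO.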
# [2] = ATG_TAL_CIS: Attagene CIS-FACTORIAL HepG2 Assay for human TAL Basal Promoter (AID 2282966); conditions: HepG2 Attagene cis-factorial TAL promoter reporter; actives raise or lower the signal;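 note: background control endpoint measuring basal TAL promoter reporter mRNA not a specific factor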
# How it was run: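 Steps: transfect HepG2 with multiple reporter transcription units; dose 24 h; isolate RNA, reverse-transcribe, PCR-amplify, label with 6-FAM, digest with HpaI; resolve by capillary electrophoresis. Bidirectional fitting against DMSO baseline.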
# [3] = ATG_TGFb_CIS: Attagene CIS-FACTORIAL HepG2 Assay for human Transforming Growth Factor (TGF) (AID 2282967); conditions: HepG2 Attagene CIS TGFb reporter, mRNA transcription; actives raise or lower the signal
# How it was run: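 Endogenous TGFB1-linked transcription factor activity read as reporter mRNA via RT-PCR and capillary electrophoresis, 24 h after dosing transiently transfected HepG2 cells. Gain or loss of signal fitted relative to DMSO.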
# [4] = target: Nuclear receptor subfamily 1 group I member 3 (Homo sapiens) (UniProt Q14994); experiment: ATG_CAR_TRANS: Attagene TRANS-FACTORIAL HepG2 Assay for human Constitutive Androstane Receptor (CAR) (AID 2282969; active = hit-call score of the fitted dose curve at least 0.9, where 1 is the maximum;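 note: activators raise reporter mRNA above DMSO so AC50 marks induction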); conditions: HepG2 Attagene TRANS-FACTORIAL CAR reporter
# How it was run: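 HepG2 cells transiently transfected with multiplexed GAL4-UAS reporter units expressing chimeric NR-Gal4 proteins; compound exposure 24 h. Reporter mRNA measured by RT-PCR, 6-FAM labelling, HpaI digestion and capillary electrophoresis; gain-of-signal fitted against DMSO baseline.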
# [5] = target: Estrogen receptor (Homo sapiens) (UniProt P03372); experiment: ATG_ERa_TRANS: Attagene TRANS-FACTORIAL HepG2 Assay for human Estrogen Receptor alpha (ERa) (AID 2282970; active = hit-call score of the fitted dose curve at least 0.9, where 1 is the maximum); conditions: HepG2 Attagene TRANS ERa GAL4 reporter, mRNA
# How it was run: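 Multiplexed cell-based reporter format in HepG2: chimeric ERa-Gal4 protein drives GAL4-UAS reporter transcription. Fluorescent reporter mRNA quantified by capillary electrophoresis 24 hours after dosing; endpoint fitted as signal gain against DMSO.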
# [6] = target: X-box-binding protein 1 (Homo sapiens) (UniProt P17861); experiment: ATG_Xbp1_CIS: Attagene CIS-FACTORIAL HepG2 Assay for human X-box Binding Protein 1 (XBP1) (AID 2282972); conditions: HepG2 XBP1 cis-element reporter, Attagene multiplex; actives raise or lower the signal
# How it was run: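 HepG2 cells transiently transfected with multiple cis-element reporter units report endogenous TF activity; 24 h exposure, then reporter mRNA measured by RT-PCR, 6-FAM labelling, HpaI digestion and capillary electrophoresis. Bidirectional fitting versus DMSO.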
# [7] = ATG_M_19_TRANS: Attagene TRANS-FACTORIAL HepG2 Assay for M19 Transcription Factor (Internal Marker) (AID 2282974; active = hit-call score of the fitted dose curve at least 0.9, where 1 is the maximum); conditions: HepG2 Attagene TRANS-FACTORIAL M19 internal marker reporter
# How it was run: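 Background-control readout: after 24 h chemical exposure of transfected HepG2 carrying GAL4-driven reporter units, RNA was reverse-transcribed, amplified, fluorescently labeled and sized by capillary electrophoresis; gain-of-signal fit against DMSO.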
# [8] = ATG_GAL4_TRANS: Attagene TRANS-FACTORIAL HepG2 Assay for GAL4 (Internal Marker) (AID 2282976; active = hit-call score of the fitted dose curve at least 0.9, where 1 is the maximum); conditions: HepG2 Attagene TRANS GAL4 internal marker reporter
# How it was run: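 Liver HepG2 line bearing multiplexed GAL4-UAS reporter constructs; 24 h chemical treatment. Transcripts were quantified as fluorescent fragments on capillary electrophoresis after RT-PCR and HpaI cut, with activity fitted upward from DMSO.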
# [9] = ATG_VDRE_CIS: Attagene CIS-FACTORIAL HepG2 Assay for human Vitamin D Receptor Element (VDRE) (AID 2282968); conditions: HepG2 VDRE cis-reporter transcription, actives raise or lower the signal
# How it was run: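 RT-PCR/CE readout of reporter mRNA; HepG2, transient transfection, 24 h dosing; DMSO baseline; bidirectional analysis.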
# [10] = target: Steroid hormone receptor ERR1 (Homo sapiens) (UniProt P11474); experiment: ATG_ERRa_TRANS: Attagene TRANS-FACTORIAL HepG2 Assay for human Estrogen-Related Receptor alpha (ERRa) (AID 2282971; active = hit-call score of the fitted dose curve at least 0.9, where 1 is the maximum); conditions: HepG2 Attagene TRANS reporter, ERRa transactivation
# How it was run: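 Signal gain relative to DMSO for an ERRa-Gal4 chimeric receptor, read as reporter mRNA by RT-PCR/capillary electrophoresis. Human HepG2 liver cells, transient multiplex reporter transfection, 24 h chemical exposure.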
# Chain of Estrogen receptor (Homo sapiens) (P03372 whole entry, looked up, the tested form may be a part): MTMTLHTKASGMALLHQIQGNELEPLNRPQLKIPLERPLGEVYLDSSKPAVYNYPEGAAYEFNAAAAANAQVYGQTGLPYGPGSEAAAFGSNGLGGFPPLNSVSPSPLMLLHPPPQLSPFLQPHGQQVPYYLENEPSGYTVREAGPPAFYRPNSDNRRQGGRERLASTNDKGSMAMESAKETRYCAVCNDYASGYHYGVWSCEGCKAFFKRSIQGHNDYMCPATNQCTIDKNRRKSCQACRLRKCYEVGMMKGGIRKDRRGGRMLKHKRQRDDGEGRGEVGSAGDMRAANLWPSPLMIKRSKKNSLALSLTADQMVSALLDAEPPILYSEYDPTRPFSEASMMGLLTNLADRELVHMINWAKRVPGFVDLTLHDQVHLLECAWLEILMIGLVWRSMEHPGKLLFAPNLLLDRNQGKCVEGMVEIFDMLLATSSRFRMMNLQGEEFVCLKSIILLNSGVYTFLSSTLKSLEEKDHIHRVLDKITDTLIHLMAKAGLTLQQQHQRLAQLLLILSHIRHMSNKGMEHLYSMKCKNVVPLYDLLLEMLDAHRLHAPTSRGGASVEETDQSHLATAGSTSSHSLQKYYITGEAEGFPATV
# Chain of X-box-binding protein 1 (Homo sapiens) (P17861 whole entry, looked up): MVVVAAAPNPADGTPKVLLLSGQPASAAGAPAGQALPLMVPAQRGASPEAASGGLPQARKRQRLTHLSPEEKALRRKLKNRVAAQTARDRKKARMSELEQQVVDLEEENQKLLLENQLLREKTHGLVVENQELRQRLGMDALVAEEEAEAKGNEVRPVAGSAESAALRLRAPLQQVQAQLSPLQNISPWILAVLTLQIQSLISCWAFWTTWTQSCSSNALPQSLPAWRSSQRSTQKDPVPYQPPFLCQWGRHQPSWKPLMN
# Chain of Steroid hormone receptor ERR1 (Homo sapiens) (P11474 whole entry, looked up, the tested form may be a part): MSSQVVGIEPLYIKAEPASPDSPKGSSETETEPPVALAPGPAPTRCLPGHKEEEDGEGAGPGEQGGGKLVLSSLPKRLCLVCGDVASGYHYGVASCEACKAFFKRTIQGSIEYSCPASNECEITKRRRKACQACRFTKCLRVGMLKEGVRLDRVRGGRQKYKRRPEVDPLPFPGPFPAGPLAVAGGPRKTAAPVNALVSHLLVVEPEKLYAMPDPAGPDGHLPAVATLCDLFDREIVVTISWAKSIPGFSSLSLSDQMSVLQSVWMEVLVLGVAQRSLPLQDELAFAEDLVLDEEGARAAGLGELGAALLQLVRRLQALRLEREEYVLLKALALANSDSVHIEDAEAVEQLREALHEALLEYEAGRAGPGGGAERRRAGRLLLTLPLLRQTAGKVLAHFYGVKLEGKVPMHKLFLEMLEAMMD
# Chain of Nuclear receptor subfamily 1 group I member 3 (Homo sapiens) (Q14994 whole entry, looked up, the tested form may be a part): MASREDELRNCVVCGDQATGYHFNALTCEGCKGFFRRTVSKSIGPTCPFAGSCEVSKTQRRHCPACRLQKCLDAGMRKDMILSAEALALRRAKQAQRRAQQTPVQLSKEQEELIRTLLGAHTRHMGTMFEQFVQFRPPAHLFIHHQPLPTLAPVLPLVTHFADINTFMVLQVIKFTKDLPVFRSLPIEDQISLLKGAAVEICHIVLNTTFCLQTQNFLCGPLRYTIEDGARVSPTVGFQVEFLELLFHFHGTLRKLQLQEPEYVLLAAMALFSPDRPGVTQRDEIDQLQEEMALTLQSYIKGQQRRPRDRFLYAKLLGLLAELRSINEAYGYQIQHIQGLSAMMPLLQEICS
smiles,measurement,setting,value
NCCN1CCNCC1,outcome,[1],inactive
same,outcome,[2],inactive
same,outcome,[3],inactive
same,outcome,[4],inactive
same,outcome,[5],inactive
same,outcome,[6],inactive
same,outcome,[7],inactive
CCOC(=O)CC1(C)OCC(C)O1 (stereo unspecified),outcome,[1],inactive
same,outcome,[2],inactive
same,outcome,[3],inactive
same,outcome,[4],inactive
same,outcome,[5],inactive
same,outcome,[6],inactive
OCCN1CCOCC1,outcome,[1],inactive
same,outcome,[2],inactive
same,outcome,[3],inactive
same,outcome,[4],inactive
same,AC50,[5],67.5 µM (active)
same,outcome,[6],inactive
same,outcome,[8],inactive
CC1(C)CC(=O)CC(C)(C)N1,outcome,[1],inactive
same,outcome,[2],inactive
same,outcome,[3],inactive
same,outcome,[9],inactive
same,outcome,[6],inactive
same,outcome,[8],inactive
OC[C@H]1O[C@@H](O[C@H]2[C@H](O)[C@@H](O)[C@H](O)O[C@@H]2CO)[C@H](O)[C@@H](O)[C@H]1O,outcome,[1],inactive
same,outcome,[2],inactive
same,outcome,[3],inactive
same,outcome,[4],inactive
same,outcome,[5],inactive
same,outcome,[6],inactive
same,outcome,[7],inactive
same,outcome,[8],inactive
CC(=O)CC(C)(C)C1CCCCC1,outcome,[1],inactive
same,outcome,[2],inactive
same,outcome,[3],inactive
same,outcome,[4],inactive
same,outcome,[5],inactive
same,outcome,[10],inactive
same,outcome,[6],inactive
same,outcome,[7],inactive
same,outcome,[8],inactive
CC(C)Cc1ccc(C(C)C(=O)O)cc1 (stereo unspecified),outcome,[1],inactive
same,outcome,[2],inactive
same,outcome,[3],inactive
same,outcome,[4],inactive
same,AC50,[5],36.4 µM (active)
same,outcome,[10],inactive
same,outcome,[6],inactive
same,outcome,[7],inactive
CC(C)N1C(=O)c2ccccc2C1=O,outcome,[1],inactive
same,outcome,[2],inactive
same,outcome,[3],inactive
same,outcome,[4],inactive
same,AC50,[5],42.8 µM (active)
same,outcome,[6],inactive
CCC(C)(CCCC(C)C)OC(C)=O (stereo unspecified),outcome,[1],inactive
same,outcome,[2],inactive
same,outcome,[3],inactive
same,outcome,[4],inactive
same,outcome,[5],inactive
same,outcome,[6],inactive
same,outcome,[7],inactive
same,outcome,[8],inactive
CC1=CCC(C(C)C)=CC1,outcome,[1],inactive
same,outcome,[2],inactive
same,outcome,[3],inactive
same,outcome,[4],inactive
same,outcome,[6],inactive
same,outcome,[7],inactive
NC(=O)c1cnccn1,outcome,[1],inactive
same,outcome,[2],inactive
same,outcome,[3],inactive
same,outcome,[4],inactive
same,outcome,[5],inactive
same,outcome,[6],inactive
O=C1CCCCCCCCCCCC(=O)OCCO1,outcome,[1],inactive
same,outcome,[2],inactive
same,outcome,[3],inactive
same,outcome,[4],inactive
same,outcome,[10],inactive
same,outcome,[6],inactive
same,outcome,[7],inactive
Cc1cccc(O)c1,outcome,[1],inactive
same,outcome,[2],inactive
same,outcome,[3],inactive
same,outcome,[4],inactive
same,outcome,[5],inactive
same,outcome,[6],inactive
CCCCCCCCOC(=O)c1ccc(O)cc1,outcome,[1],inactive
same,outcome,[2],inactive
same,outcome,[3],inactive
same,outcome,[4],inactive
same,AC50,[5],5.53 µM (active)
same,outcome,[6],inactive
same,outcome,[7],inactive
same,outcome,[8],inactive
CC1=CCC(=C(C)C)CC1,outcome,[1],inactive
same,outcome,[2],inactive
same,outcome,[3],inactive
same,outcome,[4],inactive
same,AC50,[5],33.3 µM (active)
same,outcome,[6],inactive
same,outcome,[7],inactive
same,outcome,[8],inactive
CCCCCCCCOS(=O)(=O)O,outcome,[1],inactive
same,outcome,[2],inactive
same,outcome,[3],inactive
same,outcome,[4],inactive
same,AC50,[5],100 µM (active)
same,outcome,[10],inactive
same,outcome,[6],inactive
same,outcome,[8],inactive
CCC(=O)OCC=Cc1ccccc1,outcome,[1],inactive
same,outcome,[2],inactive
same,outcome,[3],inactive
same,outcome,[9],inactive
same,outcome,[6],inactive
same,outcome,[8],inactive
CC(=O)c1ccc(O)cc1,outcome,[1],inactive
same,outcome,[2],inactive
same,outcome,[3],inactive
same,outcome,[4],inactive
same,outcome,[5],inactive
same,outcome,[6],inactive
COc1cc(OC)c2ccc(=O)oc2c1,outcome,[1],inactive
same,outcome,[2],inactive
same,outcome,[3],inactive
same,outcome,[6],inactive
same,outcome,[8],inactive
CC(C)Cc1ccccc1,outcome,[1],inactive
same,outcome,[2],inactive
same,outcome,[3],inactive
same,outcome,[6],inactive
CCCCN(CCO)CCO,outcome,[1],inactive
same,outcome,[2],inactive
same,outcome,[3],inactive
same,outcome,[5],inactive
same,outcome,[6],inactive
C/C=C(\C)C(=O)OC/C=C(\C)CCC=C(C)C,outcome,[1],inactive
same,outcome,[2],inactive
same,outcome,[3],inactive
same,outcome,[5],inactive
same,outcome,[6],inactive
C=CC(=O)OCCCCCC,outcome,[1],inactive
same,outcome,[2],inactive
same,outcome,[3],inactive
same,outcome,[6],inactive
same,outcome,[7],inactive
same,outcome,[8],inactive
CC(CO)(CO)[N+](=O)[O-],outcome,[1],inactive
same,outcome,[2],inactive
same,outcome,[3],inactive
same,outcome,[5],inactive
same,outcome,[6],inactive
same,outcome,[7],inactive
same,outcome,[8],inactive
N#CCCCC(C#N)CCC#N (stereo unspecified),outcome,[1],inactive
same,outcome,[2],inactive
same,outcome,[3],inactive
same,outcome,[10],inactive
same,outcome,[6],inactive
same,outcome,[8],inactive
O=c1cc(-c2ccc(O)cc2)oc2cc(O)cc(O)c12,outcome,[1],inactive
same,outcome,[2],inactive
same,outcome,[3],inactive
same,outcome,[4],inactive
same,AC50,[6],16.2 µM (active)
same,outcome,[7],inactive
CC(=O)CCC=C(C)CCC=C(C)C,outcome,[1],inactive
same,outcome,[2],inactive
same,AC50,[9],7.02 µM (active)
same,outcome,[4],inactive
same,outcome,[5],inactive
same,outcome,[6],inactive
Brc1cc(Br)cc(Br)c1,outcome,[1],inactive
same,outcome,[2],inactive
same,AC50,[9],65 µM (active)
same,outcome,[4],inactive
same,outcome,[5],inactive
same,outcome,[10],inactive
same,outcome,[6],inactive
CC(=O)OC(C)(C)C,outcome,[1],inactive
same,outcome,[2],inactive
same,outcome,[3],inactive
same,outcome,[6],inactive
same,outcome,[7],inactive
same,outcome,[8],inactive
CC(C)N(c1ccccc1)C(C)C,outcome,[1],inactive
same,outcome,[2],inactive
same,outcome,[9],inactive
same,outcome,[4],inactive
same,outcome,[5],inactive
same,outcome,[6],inactive
NC(N)=NC(N)=NCCc1ccccc1,outcome,[1],inactive
same,outcome,[2],inactive
same,outcome,[3],inactive
same,outcome,[5],inactive
same,outcome,[6],inactive
same,outcome,[7],inactive
CC(C)=CCCC(C)=CC(=O)O,outcome,[1],inactive
same,outcome,[2],inactive
same,outcome,[3],inactive
same,outcome,[6],inactive
O=C1CCC(=O)N1,outcome,[1],inactive
same,outcome,[2],inactive
same,outcome,[3],inactive
same,outcome,[5],inactive
same,outcome,[10],inactive
same,outcome,[6],inactive
same,outcome,[7],inactive
CC(C)C(=O)c1ccccc1,outcome,[1],inactive
same,outcome,[2],inactive
same,outcome,[3],inactive
same,AC50,[5],0.604 µM (active)
same,outcome,[10],inactive
same,outcome,[6],inactive
same,outcome,[7],inactive
same,outcome,[8],inactive
CCC(CC)CO,outcome,[1],inactive
same,outcome,[2],inactive
same,outcome,[9],inactive
same,outcome,[4],inactive
same,outcome,[5],inactive
same,outcome,[6],inactive
same,outcome,[7],inactive
same,outcome,[8],inactive
CCO[Si](CC)(OCC)OCC,AC50,[1],173 µM (active)
same,outcome,[2],inactive
same,AC50,[3],160 µM (active)
same,outcome,[6],inactive
same,outcome,[8],inactive
OCCCO,outcome,[1],inactive
same,outcome,[2],inactive
same,outcome,[3],inactive
same,outcome,[6],inactive
same,outcome,[8],inactive
CCCCCCCCCCCCOC(C)=O,outcome,[1],inactive
same,outcome,[2],inactive
same,outcome,[3],inactive
same,outcome,[5],inactive
same,outcome,[6],inactive
same,outcome,[7],inactive
same,outcome,[8],inactive
[Cu+],outcome,[1],inactive
same,outcome,[2],inactive
same,outcome,[3],inactive
same,outcome,[5],inactive
same,outcome,[6],inactive
same,outcome,[7],inactive
CCCCCCC(C)O (stereo unspecified),outcome,[1],inactive
same,outcome,[2],inactive
same,outcome,[3],inactive
same,outcome,[6],inactive
same,outcome,[7],inactive
